According to PubChem BioAssay AID2284065 (EPA ToxCast):
The source made the active and inactive calls. The calls were made as follows: active = hit-call score of the fitted dose curve at least 0.9, where 1 is the maximum; inactive = score below 0.9.

Molecular target: CYP2C8, CYP2C8 (gene 1558) (UniProt P10632)
Assay: ERF_FR_ADME_hCYP2C8: Eurofins (ERF) CYP450-related Enzyme Activity (ADME) Assay for CYP2C8
Description: ERF_FR_ADME_hCYP2C8 is a biochemical, single-readout assay that uses extracted gene-proteins in a cell-free assay. Measurements were taken 0.16 hour after chemical dosing in a 96-well plate. See CYP2C8 inhibition (HLM, amodiaquine substrate).ERF_FR_ADME_hCYP2C8 is an assay component calculated from the ERF_FR_ADME_hCYP2C8 assay. It is designed to measure enzyme activity using a type of enzyme reporter as detected by peak area response of desethylamodiaquine with HPLC-MS/MS technology.Data from the assay component ERF_FR_ADME_hCYP2C8 was analyzed at the assay endpoint, ERF_FR_ADME_hCYP2C8, in the positive analysis fitting direction relative to acetonitrile as the negative control and baseline of activity. Using a type of enzyme reporter, loss-of-signal activity can be used to understand changes in enzymatic activity as they relate to gene CYP2C8. To generalize the intended target to other relatable targets, this assay endpoint is annotated to the cyp intended target family, where the subfamily is […].
Assay cells are incubated for 10 minutes at 37C with 10 uM amodiaquine.

Chain of CYP2C8, CYP2C8 (gene 1558) (P10632 whole entry, looked up): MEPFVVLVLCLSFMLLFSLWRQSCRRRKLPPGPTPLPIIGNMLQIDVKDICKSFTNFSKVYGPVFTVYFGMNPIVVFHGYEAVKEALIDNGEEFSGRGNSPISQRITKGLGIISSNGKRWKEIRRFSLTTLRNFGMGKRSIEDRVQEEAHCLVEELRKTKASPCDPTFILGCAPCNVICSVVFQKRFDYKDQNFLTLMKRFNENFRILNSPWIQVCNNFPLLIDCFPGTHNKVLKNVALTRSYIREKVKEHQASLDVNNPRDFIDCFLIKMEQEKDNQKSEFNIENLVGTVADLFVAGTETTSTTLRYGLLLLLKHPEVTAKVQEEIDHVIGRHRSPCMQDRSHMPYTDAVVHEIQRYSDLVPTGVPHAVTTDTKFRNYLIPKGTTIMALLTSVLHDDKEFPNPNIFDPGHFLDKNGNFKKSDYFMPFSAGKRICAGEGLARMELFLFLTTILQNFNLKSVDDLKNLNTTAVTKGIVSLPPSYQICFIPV

Row | Compound | AC50
1 | COc1cc(CCC(=O)CC(=O)CCc2ccc(O)c(OC)c2)ccc1O | 1830 nM (active)
2 | CCCCC[C@H](O)CC(=O)CCc1ccc(O)c(OC)c1 | 2270 nM (active)
